Data taken from PubChem BioAssay (NCATS).
Records with an inconclusive call do not appear. Entries that show only a call come without a potency. Active and inactive are the calls of the source. Calls follow the shape of the dose curve; as a rule, active = well fitted inhibition curve with a large enough effect; inconclusive = small, poorly fitted or top-dose-only effect; inactive = no such curve, though single readings can be large or run the other way.

Assay: qHTS assay for measurement of the activity of small molecule inhibitors on Zika virus induced Caspase-3 activity in human iPSC derived neural progenitor cells (hNPCs) (AID 1224857); also: nearly all actives have a fitted effect of over 65% in size
Conditions: hNPCs ZIKV-induced caspase-3/7, Caspase-Glo luminescence, 6 h; series mostly up to 45.7 µM
Description: National Center for Advancing Translational Sciences [NCATS]
Johns Hopkins University School of Medicine
Increase in the Caspase-3 activity indicates an activation of apoptosis cell death pathway caused by Zika virus infection in certain types of neuronal cells including human neural progenitor cells (hNPCs), astrocytes, and astrocytoma cell line (SNB-19). This cell-based caspase-3 activity assay measures the increased caspase-3 activity in the human iPSC derived neural progenitor cells (hNPCs) after a 6-hour Zika virus infection with a luminescence readout. A decrease in the luminescence signal in this assay by small molecule treatment indicates an inhibitory effect of that small molecule on the Zika virus induced caspase-3 activity that may correlate with its effect on reduction of Zika virus caused cell death.
The medium for hNPCs consists of DMEM/F12, N2 supplement (ThermoFisher, Cat.# 17502048), NEAA (ThermoFisher, Cat. # 11140050), 2 ug/ml heparin, 2 uM cyclopamine, and B27 (ThermoFisher, Cat. # 17504044). A Caspase-Glo 3/7 assay kit (catalog number G8092; Promega, Madison, WI) was used to detect caspase-3 activity induced by Zika virus infection in human cells. The reagent mixture was reconstituted as described in the protocol from the manufacturer. Polystyrene tissue culture treated and PDL coated white plates were obtained from Greiner Bio-One (Monroe, NC). Cells were seeded in 384- or 1536-well assay plates and cultured at 37 C with 5% CO2 for 16 to 20 hours. The typical cell seeding density in the 1536-well plate assay is 350 cells/well in 3 ul medium for hNPCs in tissue culture treated plates. Compounds were added to cells and incubated for one hour before addition of ZIKV solution to cells (2 FFU/cell). After incubation at 37 C with 5% CO2 for 6 hours, the reagent mixture of Caspase-Glo 3/7 assay kit was added to each well, followed by incubation at room temperature for 30 minutes. The luminescence intensity of the assay plates was measured using a ViewLux plate reader (PerkinElmer). Data were normalized by using the cell-containing wells without ZIKV as a negative control (0% induction of caspase 3/7 activity) and wells containing ZIKV infected cells (Caspase-3 activity induced) as a positive control (100% induction of caspase 3 activity). The percentage inhibitions of the increased Caspase-3 activity by small molecule inhibitors were then calculated.
Potency is read from the fitted curve at half-maximal effect.

Row | SMILES | Potency
1 | Nc1nc(Cl)nc2c1ncn2[C@@H]1O[C@H](CO)[C@@H](O)[C@H]1F | inactive
2 | CO[C@H]1O[C@@H]2O[C@@]3(C)CC[C@@H]4[C@@H](C)CC[C@@H]([C@H]1C)[C@@]24OO3 | inactive
3 | COc1cc2c(cc1OC)CC(=O)N(CCCN(C)C[C@H]1Cc3cc(OC)c(OC)cc31)CC2 | inactive
4 | O=c1[nH]nc(OCCCc2ccc(Cl)cc2)c(NCc2cccnc2)c1Br | inactive
5 | C[C@@H]1[C@H](C)CC[C@]2(C(=O)O)CC[C@]3(C)C(=CC[C@@H]4[C@@]5(C)CC[C@H](O)C(C)(C)[C@H]5CC[C@]43C)[C@@H]12 | inactive
6 | CCNC(=O)Nc1ccc(Oc2ncnc(N)c2C=NOC)cc1Cl | inactive
7 | CCCCc1ccc(NS(=O)(=O)c2ccc(C)c(C(=O)N3CCN(c4cccc(C)c4C)CC3)c2)cc1 | inactive
8 | Cc1ccc(NC(=O)Nc2cc(C(F)(F)F)ccc2F)cc1Nc1ccc2c(c1)NC(=O)C2=Cc1ccc[nH]1 | inactive
9 | NC[C@H]1O[C@H](O[C@@H]2[C@@H](O)[C@@H](O[C@H]3O[C@H](CO)[C@@H](O)[C@H](N)[C@@H]3O)[C@H](N)C[C@@H]2N)[C@H](O)[C@@H](O)[C@H]1O | inactive
10 | CC(C)(CO)[C@@H](O)C(=O)NCCC(=O)O | inactive
11 | OCCn1cc(-c2ccc3c(c2)CCC3=NO)c(-c2ccncc2)n1 | inactive
12 | C[C@H]1COC2=C1C(=O)C(=O)c1c2ccc2c1CCCC2(C)C | inactive
13 | Cc1cnc(Nc2cccc(CN3CCOCC3)c2)nc1Nc1cccc(S(=O)(=O)NC(C)(C)C)c1 | inactive
14 | Cc1cc(-c2ncc(CC(=O)Nc3ccc(-c4cnccn4)cn3)cc2C)ccn1 | inactive
15 | Cc1nc(C(=O)NCC(=O)O)c(O)c2ccc(Oc3ccccc3)cc12 | inactive
16 | CCOC(=O)N1CCN([N+]([O-])=NOc2cc(ON=[N+]([O-])N3CCN(C(=O)OCC)CC3)c([N+](=O)[O-])cc2[N+](=O)[O-])CC1 | inactive
17 | CCC(C)SSc1ncc[nH]1 (stereo not given) | 26.4 µM (active)
18 | Fc1ccc(CNc2ncnc3ccc(F)cc23)cc1 | inactive
19 | COc1ccc(C=CC(=O)Nc2ccccc2C(=O)O)cc1OC | 2.64 µM (active)
20 | CSc1cccc(Nc2ncc3cc(-c4c(Cl)cccc4Cl)c(=O)n(C)c3n2)c1 | inactive

Row | SMILES | Potency
21 | CN(C)c1nc(Cc2ccc(NC(=O)c3ccc(C(F)(F)F)cc3)cc2)nc(N(C)C)c1CC(=O)O | inactive
22 | COc1cccc(OC)c1-c1cc(C(=O)NC2(C(=O)O)C3CC4CC(C3)CC2C4)nn1-c1ccnc2cc(Cl)ccc12 (stereo not given) | inactive
23 | CNC(=O)[C@H](Cc1ccccc1)NC(=O)[C@H](CC(C)C)[C@H](CSc1cccs1)C(=O)NO | inactive
24 | Cn1cnc(-c2cc3nccc(Oc4ccc(NC(=S)NC(=O)Cc5ccccc5)cc4F)c3s2)c1 | inactive
25 | O=C(CO)N1CCC(c2[nH]nc(-c3ccc(Cl)cc3)c2-c2ccncn2)CC1 | inactive
26 | COC(=O)[C@H](c1ccccc1Cl)N1CCc2sccc2C1 | inactive
27 | C[C@@H]1CC=CC=CC=CC=C[C@@H](O[C@@H]2O[C@H](C)[C@@H](O)[C@H](N)[C@H]2O)C[C@@H]2O[C@](O)(C[C@@H](O)C[C@@H]3O[C@@H]3C=CC(=O)O1)C[C@H](O)[C@@H]2C(=O)O | inactive
28 | O=C(CCCN1CCN(c2ccc(F)cc2)CC1)NC1c2ccccc2CSc2ccccc21 (stereo not given) | inactive
29 | COc1ccc2c(c1)c(C1=C(c3c[nH]c4ccccc34)C(=O)NC1=O)cn2CCCN(C)C | inactive
30 | COc1cc2nc(-c3cc(F)ccc3O)nc(N[C@@H]3CNC[C@@H]3C(C)(C)O)c2cc1OC | inactive
31 | O=C(O)CCC=CCC[C@@H]1[C@H](N2CCCCC2)[C@@H](O)C[C@@H]1OCc1ccc(-c2ccccc2)cc1 | inactive
32 | COc1cc2nccc(Oc3ccc(NC(=O)Nc4cc(C)on4)c(Cl)c3)c2cc1OC | inactive
33 | O=C(O)c1nc(=O)[nH]c(=O)[nH]1 | inactive
34 | COc1ccc2ccc(=O)oc2c1CC=C(C)C | inactive
35 | CNc1nc(-c2ccc3c(N)n[nH]c3c2)cc(N2C[C@@H](C(=O)NC3CCCCC3)CC[C@@H]2C)n1 | inactive
36 | CCN(CC)CCCCNc1nc2cc(Cl)c(Cl)cc2nc1-c1ccc(-c2cccs2)s1 | inactive
37 | CN(C)CCCNC(=O)c1ccc(-c2cc(O)c3ncccc3c2)cc1 | inactive
38 | O[C@@H](COc1cccc2ncccc12)CN1CCN(C2c3ccccc3[C@@H]3[C@H](c4ccccc42)C3(F)F)CC1 (stereo not given in full) | 26.4 µM (active)
39 | CN1CCC(COc2cnc(-c3cccc(Cn4nc(-c5cccc(C#N)c5)ccc4=O)c3)nc2)CC1 | inactive
40 | CC(NCCc1ccc(O)cc1)C(O)c1ccc(O)cc1 (stereo not given) | inactive
